# Calls of active or inactive are those of the source. Rule as the data show it: active = IC50 below about 3 µM; inactive = the rest.
# Test: luminescence signal interference by compounds, dose response, artefact control for SENP inhibitor project, biochemical (AID 488920)
# Details: luminescence interference counterscreen, spectral interferers
row,SMILES,IC50
1,COc1cc2c(cc1OC)-c1c(OC)c(OC)cc3c1C(C2)N(C)CC3 (stereo not drawn),> 5 µM (inactive)
2,CCC(C)NC(=O)c1c(N)n(CCCOC)c2nc3ccccc3nc12 (stereo not drawn),> 5 µM (inactive)
3,CCOC(=O)c1c(NS(=O)(=O)c2ccccc2)n(CCCOC)c2nc3ccccc3nc12,> 5 µM (inactive)
